# PubChem BioAssay AID1159580 (chemical genetic matrix, 2015)
# Out of some 5,500 compounds screened, about 2,000 (36%) were called active. Not shown: some 18% with an inconclusive outcome. Some of the results follow. Values without a mark were called inactive. No stated cut-off is given here; in the data, active means normalized growth mostly below about 0.91 (no sharp cut-off); inconclusive means no clear call, values can overlap the other calls; inactive means mostly above about 0.92.
# Assay: chemical genetic growth profiling, strain panel (AID 1159580);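 further: tested at 20 µM; growth read once vehicle control cultures reached saturation at 30 °C; 1 = growth at the plate median or of vehicle wells; lower values mean less growth of the strain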
# Details: S. cerevisiae deletion strains, growth OD
smiles,measurement,setting,value
CCc1cc2c(cc1-c1csc(C/C(N)=N\O)n1)C(C)(C)CCC2(C)C,normalized growth,"locus YAR019C, strain CDC15, hits give low values",0.985
same,normalized growth,"locus YBL105C, strain PKC1, hits give low values",0.974
same,normalized growth,"locus YBR135W, strain CKS1, hits give low values",0.969
same,normalized growth,"locus YBR136W, strain MEC1, hits give low values",0.981
same,normalized growth,"locus YBR160W, strain CDC28, hits give low values",0.986
same,normalized growth,"locus YDL017W, strain CDC7, hits give low values",0.978
same,normalized growth,"locus YDL028C, strain MPS1, hits give low values",0.985
same,normalized growth,"locus YDL101C, strain DUN1, hits give low values",0.979
same,normalized growth,"locus YDL108W, strain KIN28, hits give low values",0.968
same,normalized growth,"locus YDL132W, strain cdc53, hits give low values",0.965
same,normalized growth,"locus YDL214C, strain PRR2, hits give low values",0.757
same,normalized growth,"locus YDR052C, strain DBF4, hits give low values",0.974
same,normalized growth,"locus YDR054C, strain cdc34, hits give low values",0.97
same,normalized growth,"locus YDR226W, strain ADK1, hits give low values",0.976
same,normalized growth,"locus YDR477W, strain SNF1, hits give low values",0.75
same,normalized growth,"locus YER123W, strain YCK3, hits give low values",0.568 (active)
same,normalized growth,"locus YER133W, strain GLC7, hits give low values",0.712 (active)
same,normalized growth,"locus YFL009W, strain cdc4, hits give low values",0.967
same,normalized growth,"locus YFL029C, strain CAK1, hits give low values",0.974
same,normalized growth,"locus YFR003C, strain YPI1, hits give low values",0.974
same,normalized growth,"locus YFR019W, strain FAB1, hits give low values",0.819
same,normalized growth,"locus YFR028C, strain CDC14, hits give low values",0.973
same,normalized growth,"locus YGR040W, strain KSS1, hits give low values",0.749
same,normalized growth,"locus YGR052W, strain FMP48, hits give low values",0.567 (active)
same,normalized growth,"locus YGR092W, strain DBF2, hits give low values",0.722
same,normalized growth,"locus YHR030C, strain SLT2, hits give low values",0.499 (active)
same,normalized growth,"locus YHR079C, strain IRE1, hits give low values",0.525
same,normalized growth,"locus YHR082C, strain KSP1, hits give low values",0.647
same,normalized growth,"locus YHR205W, strain SCH9, hits give low values",0.77
same,normalized growth,"locus YIL147C, strain SLN1, hits give low values",0.981
same,normalized growth,"locus YJL095W, strain BCK1, hits give low values",0.532
same,normalized growth,"locus YJL128C, strain PBS2, hits give low values",0.962
same,normalized growth,"locus YJL157C, strain FAR1, hits give low values",0.779
same,normalized growth,"locus YJR016C, strain ILV3, hits give low values",0.965
same,normalized growth,"locus YJR066W, strain TOR1 (second series), hits give low values",0.601 (active)
same,normalized growth,"locus YJR066W, strain TOR1, hits give low values",0.666
same,normalized growth,"locus YKL048C, strain ELM1, hits give low values",0.721 (active)
same,normalized growth,"locus YKL067W, strain YNK1, hits give low values",0.755
same,normalized growth,"locus YKL101W, strain HSL1, hits give low values",0.701 (active)
same,normalized growth,"locus YKL193C, strain SDS22, hits give low values",0.973
same,normalized growth,"locus YKL203C, strain TOR2, hits give low values",0.764
same,normalized growth,"locus YLR113W, strain HOG1, hits give low values",0.369 (active)
same,normalized growth,"locus YLR133W, strain CKI1, hits give low values",0.813
same,normalized growth,"locus YLR403W, strain SFP1, hits give low values",0.784
same,normalized growth,"locus YML070W, strain DAK1, hits give low values",0.618 (active)
same,normalized growth,"locus YMR001C, strain CDC5, hits give low values",0.969
same,normalized growth,"locus YMR205C, strain PFK2 (second series), hits give low values",0.78
same,normalized growth,"locus YMR277W, strain FCP1, hits give low values",0.963
same,normalized growth,"locus YNL006W, strain LST8, hits give low values",0.977
same,normalized growth,"locus YNL020C, strain ARK1, hits give low values",0.788
same,normalized growth,"locus YNL161W, strain CBK1, hits give low values",0.977
same,normalized growth,"locus YNL183C, strain NPR1, hits give low values",0.553 (active)
same,normalized growth,"locus YNL207W, strain RIO2, hits give low values",0.964
same,normalized growth,"locus YNL222W, strain SSU72, hits give low values",0.972
same,normalized growth,"locus YNL307C, strain MCK1 (second series), hits give low values",0.797
same,normalized growth,"locus YOL078W, strain AVO1, hits give low values",0.969
same,normalized growth,"locus YOL136C, strain PFK27, hits give low values",0.738
same,normalized growth,"locus YOR061W, strain CKA2, hits give low values",0.788
same,normalized growth,"locus YOR119C, strain RIO1, hits give low values",0.78
same,normalized growth,"locus YOR231W, strain MKK1, hits give low values",0.525 (active)
same,normalized growth,"locus YOR329C, strain SCD5, hits give low values",0.981
same,normalized growth,"locus YPL031C, strain PHO85, hits give low values",0.639 (active)
same,normalized growth,"locus YPL153C, strain RAD53, hits give low values",0.552 (active)
same,normalized growth,"locus YPL204W, strain HRR25, hits give low values",0.759
same,normalized growth,"locus YPL209C, strain IPL1, hits give low values",0.976
same,normalized growth,"locus YPL256C, strain CLN2, hits give low values",0.546 (active)
same,normalized growth,"locus YPR025C, strain CCL1, hits give low values",0.978
same,normalized growth,"locus YPR106W, strain ISR1, hits give low values",0.976
same,normalized growth,"locus YPR111W, strain DBF20, hits give low values",0.966
same,normalized growth,"strain NNK1, hits give low values",0.947
same,normalized growth,"strain TSCII, hits give low values",0.975
